Several values for one entry are separate records, joined by “and”; a condition that tells them apart may be missing. Equal values may be shown once. Screen size: about 5,500 compounds; about 2,000 (36%) were called active. Another 18% or so got no clear call; they are omitted. Cut-off read from the data, not from the text of the source: active = normalized growth mostly below about 0.91 (no sharp cut-off); inconclusive = no clear call, values can overlap the other calls; inactive = mostly above about 0.92. The list shows a part of the results.
Experiment: chemical genetic growth profiling, strain panel (AID 1159580);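 note: tested at 20 µM; growth read once vehicle control cultures reached saturation at 30 °C; 1 = growth at the plate median or of vehicle wells; lower values mean less growth of the strain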
Settings: S. cerevisiae deletion strains, growth OD

Measured: normalized growth

NS(=O)(=O)c1cc2c(cc1Cl)NC(CSCc1ccccc1)=NS2(=O)=O
inactive: locus YAL021C, strain ccr4, hits give low values 0.986 | locus YAL026C, strain drs2, hits give low values 1.01 | locus YAL030W, strain snc1, hits give low values 1.01 | locus YBL061C, strain skt5, hits give low values 1.02 | locus YBR009C, strain hhf1, hits give low values 0.993 | locus YBR021W, strain FUR4, hits give low values 0.973 | locus YBR023C, strain chs3, hits give low values 1.04 | locus YBR171W, strain sec66, hits give low values 1.03 | locus YBR229C, strain ROT2, hits give low values 0.986 | locus YBR231C, strain swc5, hits give low values 1.02 | locus YBR279W, strain paf1, hits give low values 1.01 | locus YCL011C, strain gbp2, hits give low values 1.01 | locus YCL016C, strain dcc1, hits give low values 0.993 | locus YCL029C, strain bik1, hits give low values 0.988 | locus YCL061C, strain MRC1, hits give low values 1.01 | locus YCL069W, strain vba3, hits give low values 1.01 | locus YCR088W, strain abp1, hits give low values 1.01 | locus YDL005C, strain med2, hits give low values 1 | locus YDL035C, strain GPR1, hits give low values 1.04 | locus YDL040C, strain nat1, hits give low values 0.995 | locus YDL074C, strain BRE1, hits give low values 0.99 | locus YDL101C, strain DUN1, hits give low values 0.973 | locus YDL134C, strain PPH21, hits give low values 1.02 | locus YDL185W, strain tfp1, hits give low values 0.989 | locus YDL192W, strain arf1, hits give low values 0.997 | locus YDR001C, strain nth1, hits give low values 1.03 | locus YDR069C, strain doa4, hits give low values 1.04 | locus YDR101C, strain arx1, hits give low values 0.987 | locus YDR137W, strain rgp1, hits give low values 1.02 | locus YDR159W, strain sac3, hits give low values 1 | locus YDR162C, strain NBP2, hits give low values 1.03 | locus YDR195W, strain ref2 1.03 | locus YDR297W, strain sur2, hits give low values 1.02 | locus YDR318W, strain mcm21, hits give low values 0.991 | locus YDR334W, strain swr1, hits give low values 1.02 | locus YDR335W, strain msn5, hits give low values 1.02 | locus YDR388W, hits give low values 0.978 | locus YDR392W, strain spt3, hits give low values 0.948 | locus YDR502C, strain sam2, hits give low values 0.988 | locus YEL003W, strain gim4, hits give low values 1.03 | locus YEL037C, strain rad23, hits give low values 1.02 | locus YEL061C, strain CIN8 (second series), hits give low values 1.05 | locus YEL061C, strain CIN8, hits give low values 0.995 | locus YER015W, strain faa2, hits give low values 1.01 | locus YER016W, strain bim1, hits give low values 1 | locus YER110C, hits give low values 0.965 | locus YER111C, strain swi4, hits give low values 1.03 | locus YER155C, strain BEM2 (second series), hits give low values 1.04 | locus YER155C, strain BEM2, hits give low values 0.981 | locus YER167W, strain BCK2, hits give low values 1 | locus YFR010W, strain ubp6, hits give low values 1.03 | locus YGL078C, strain dbp3, hits give low values 0.991 | locus YGL086W, strain mad1, hits give low values 0.989 | locus YGL167C, strain pmr1, hits give low values 1.03 | locus YGL173C, strain kem1, hits give low values 1.01 | locus YGL227W, strain vid30, hits give low values 1.02 | locus YGL240W, strain doc1, hits give low values 1.03 | locus YGL248W, strain PDE1, hits give low values 0.98 | locus YGL253W, strain hxk2, hits give low values 1.01 | locus YGR078C, strain PAC10, hits give low values 0.986 | locus YGR135W, strain pre9, hits give low values 0.992 | locus YGR252W, strain gcn5, hits give low values 1.01 | locus YHR013C, strain ard1, hits give low values 0.975 | locus YHR027C, strain rpn1, hits give low values 1.01 | locus YHR030C, strain SLT2, hits give low values 0.99 and 0.983 | locus YHR079C, strain IRE1 (second series), hits give low values 0.984 | locus YHR079C, strain IRE1, hits give low values 0.977 | locus YHR094C, strain hxt1, hits give low values 0.97 | locus YHR129C, strain ARP1, hits give low values 0.984 | locus YHR142W, strain chs7, hits give low values 1.02 | locus YHR200W, strain rpn10, hits give low values 0.989 | locus YIL066C, strain RNR3, hits give low values 1.01 | locus YIL073C, strain SPO22, hits give low values 0.99 | locus YIL125W, strain kgd1, hits give low values 0.986 | locus YIR030C, strain dcg1, hits give low values 0.993 | locus YJL092W, strain hpr5, hits give low values 1.02 | locus YJL095W, strain BCK1 (second series), hits give low values 1.02 | locus YJL095W, strain BCK1, hits give low values 0.954 and 0.975 | locus YJL115W, strain asf1, hits give low values 1.02 | locus YJL129C, strain trk1, hits give low values 1.06 | locus YJL134W, strain LCB3, hits give low values 0.987 | locus YJL154C, strain vps35, hits give low values 1.03 | locus YJL164C, strain tpk1, hits give low values 0.977 | locus YJL166W, strain qcr8, hits give low values 1.04 | locus YJL168C, strain set2, hits give low values 0.992 | locus YJL187C, strain SWE1 (second series), hits give low values 0.965 | locus YJR043C, strain POL32, hits give low values 1.04 | locus YJR066W, strain TOR1, hits give low values 0.931
